Results as given in the supplement of paper PMC10981050.
Several values for one entry are separate records, joined by “and”; a condition that tells them apart may be missing. Equal values may be shown once. Where a name gives a salt, the structure may show the parent alone.

Assays:
Assay in all cases: cell viability relative to vehicle control; higher = less cytotoxic
Conditions in all cases: 10 µM
K562 = system: K562
Procedure, shortened: (§1)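 Mutant clones made by CRISPR editing and their isogenic wild-type counterparts, from four leukaemia lines, were exposed to a single 10 µM dose of each library compound for 48 h. The supernatant was then removed and CellTiter-Glo luminescence was read. Viability was reported as percent of the on-plate vehicle control.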

MARIMO = system: MARIMO
Procedure, shortened: as §1

MOLM14 = system: MOLM14
Procedure, shortened: as §1

OCI-AML2 = system: OCI-AML2
Procedure, shortened: as §1

Compound	cell viability (K562; SRSF2 genotype: SRSF2 P95H/wt)	cell viability (K562; SRSF2 genotype: SRSF2 wt/wt) [%]	cell viability (MARIMO; SRSF2 genotype: SRSF2 P95H/wt) [%]	cell viability (MARIMO; SRSF2 genotype: SRSF2 wt/wt) [%]	cell viability (MOLM14; SRSF2 genotype: SRSF2 P95H/wt) [%]	cell viability (MOLM14; SRSF2 genotype: SRSF2 wt/wt) [%]	cell viability (OCI-AML2; SRSF2 genotype: P95H/wt) [%]	cell viability (OCI-AML2; SRSF2 genotype: wt/wt) [%]
O=C(Nc1ccc(OC(F)(F)F)cc1)c1sccc1NCc1ccnc2ccccc12	44.9% and 48.7%	43.4	49.2	42.3	39	29.1	24	27.2
Nc1nc(Cl)nc2c1ncn2[C@H]1C[C@H](O)[C@@H](CO)O1 [Cladribine]	94.3% and 104%	101	12.2	8.19	2.38	0.54	4.93	4.28
C[C@@]1(c2cc(-c3cncnc3)c(F)cc2F)CCSC(N)=N1	100% and 99.9%	100	104	105	92.2	102	100	99.2
COc1ccc(C[C@@H]2c3cc(Oc4cc(C[C@@H]5c6cc(O)c(OC)cc6CCN5C)ccc4O)c(OC)cc3CCN2C)cc1 [Isoliensinine]	50.4% and 50.8%	61.2	10.2	16.6	2.24	1.04	0.44	0.95
Cn1cc(/C=C/C(=O)c2cccc(F)c2)cc1/C=C/C(=O)NO	90.3% and 97.5%	99.5	61.5	72.4	70.1	64.5	59.5	65.3
CN(C)C(=O)Nc1cccc(-c2ccc(N(C)C)cc2)c1 [Atglistatin]	90.1% and 82.6%	91.3	91.4	99.9	96.8	92.4	92.7	89.2
CC1(C)[C@@H](O)CC[C@]2(C)[C@H]3C(=O)C=C4[C@@H]5C[C@@](C)(C(=O)O)CC[C@]5(C)CC[C@@]4(C)[C@]3(C)CC[C@@H]12 [Enoxolone (Glycyrrhetin)]	97.3% and 106%	102	109	105	104	103	110	106
CC(C)(C#N)c1cc(Cn2cncn2)cc(C(C)(C)C#N)c1 [Anastrozole]	102% and 109%	107	97.4	105	103	99.1	93.5	95.3
CN[C@@H](C)C(=O)N[C@H](C(=O)N1CCC[C@H]1c1nc(C(=O)c2ccc(F)cc2)cs1)C1CCCCC1	84.3% and 92.2%	89.4	70.1	82.2	58.3	82.3	75.8	90.5
C[C@H]1C[C@@H]2[C@H]([C@@H](O)C[C@@]3(C)[C@H]2CC[C@]3(O)C(=O)CO)[C@@]2(C)C=CC(=O)C=C12 [Methylprednisolone]	100% and 106%	103	110	103	95.8	98.8	99.8	107
Cn1c(=O)c2c(ncn2CC(O)CO)n(C)c1=O (configuration not stated) [Dyphylline (Dilor)]	101% and 102%	100	94.9	105	97.8	101	95	102
Cc1cc(C)c(-c2csc(NC(=O)c3ccccc3)n2)c(C)c1	58.4% and 51.8%	51	35.1	31.6	45	40.5	39.5	27.5
CCOC(=O)/C=C/c1ccc(O)c(O)c1 [Ethyl caffeate]	88.5% and 88.6%	95	44.4	80.5	78.1	78.1	76.8	77.7
O=CC(O)C(O)C(O)C(O)COC1OC(COC2OC(CO)C(O)C(O)C2O)C(O)C(O)C1O (configuration not stated) [Manninotriose]	112% and 107%	110	97.8	97.1	103	104	108	104
CN(C)CCNC(=O)c1cccn2c(=O)c3cc4ccccc4cc3nc12	32.5% and 33.8%	30.8	35	26.6	0.3	0.24	0.28	1.23
COc1ccccc1N1CCN(CC(O)COc2cccc3ccccc23)CC1 (configuration not stated) [Naftopidil Dihydrochloride]	75.2% and 86.7%	72.6	57	65.2	58.4	60.1	71.4	74.5
CN(Cc1cc(Br)cc(Br)c1N)C1CCCCC1 [Bromhexine HCl]	96.8% and 96.7%	92.8	86.6	99.2	96.7	99.4	92.2	98.7
Cc1cc(N2CCOCC2)ccc1Nc1nc(NC2CCCCC2)c2[nH]cnc2n1	86.8% and 92.1%	94.6	53	53.9	49.6	39	37.8	39.8
CC(C)(O)CC[C@@H](O)[C@](C)(O)[C@H]1CC[C@@]2(O)C3=CC(=O)[C@@H]4C[C@@H](O)[C@@H](O)C[C@]4(C)[C@H]3CC[C@]12C [20-Hydroxyecdysone]	104% and 98.5%	102	109	107	106	106	101	111
CC[C@H]1OC(=O)[C@H](C)[C@@H](O[C@H]2C[C@@](C)(OC)[C@@H](O)[C@H](C)O2)[C@H](C)[C@@H](O[C@@H]2O[C@H](C)C[C@H](N(C)C)[C@H]2O)[C@](C)(O)C[C@@H](C)CN[C@H](C)[C@@H](O)[C@]1(C)O [Azathramycin]	104% and 112%	115	107	104	109	108	111	97.8

Compound	cell viability (K562; SRSF2 genotype: SRSF2 P95H/wt)	cell viability (K562; SRSF2 genotype: SRSF2 wt/wt) [%]	cell viability (MARIMO; SRSF2 genotype: SRSF2 P95H/wt) [%]	cell viability (MARIMO; SRSF2 genotype: SRSF2 wt/wt) [%]	cell viability (MOLM14; SRSF2 genotype: SRSF2 P95H/wt) [%]	cell viability (MOLM14; SRSF2 genotype: SRSF2 wt/wt) [%]	cell viability (OCI-AML2; SRSF2 genotype: P95H/wt) [%]	cell viability (OCI-AML2; SRSF2 genotype: wt/wt) [%]
CSCC[C@H](NC(=O)[C@H](CC(C)C)NC(=O)[C@H](Cc1c[nH]c2ccccc12)NC(=O)[C@H](CCC(N)=O)NC(=O)[C@@H](NC(=O)[C@H](Cc1ccccc1)NC(=O)[C@H](CC(=O)O)NC(=O)[C@H](CCC(N)=O)NC(=O)[C@H](C)NC(=O)[C@H](CCCNC(=N)N)NC(=O)[C@H](CCCNC(=N)N)NC(=O)[C@H](CO)NC(=O)[C@H](CC(=O)O)NC(=O)[C@H](CC(C)C)NC(=O)[C@H](Cc1ccc(O)cc1)NC(=O)[C@H](CCCCN)NC(=O)[C@H](CO)NC(=O)[C@H](Cc1ccc(O)cc1)NC(=O)[C@H](CC(=O)O)NC(=O)[C@H](CO)NC(=O)[C@@H](NC(=O)[C@H](Cc1ccccc1)NC(=O)[C@@H](NC(=O)CNC(=O)[C@H](CCC(N)=O)NC(=O)[C@H](CO)NC(=O)[C@@H](N)Cc1cnc[nH]1)[C@@H](C)O)[C@@H](C)O)C(C)C)C(=O)N[C@@H](CC(N)=O)C(=O)N[C@H](C(=O)O)[C@@H](C)O [Glucagon HCl]	113% and 109%	113	107	104	102	108	103	109
COc1ccc(-c2coc3cc(O)ccc3c2=O)cc1 [Formononetin (Formononetol)]	93.6% and 91.7%	86.4	82.4	91.4	99.9	99.6	86.7	80.2
O=c1cc(N2CCOCC2)oc2c(-c3ccc4c(c3)OCCO4)csc12	39.4% and 50.7%	46.9	36.4	30.9	15.7	18.2	3.38	11.7
CC(C)C(C(=O)O)N1C(=O)C(=Cc2ccc(Br)cc2)SC1=S (configuration not stated)	105%	102	98.4	105	100	100	102	109
Cn1ncc(Cl)c1-c1cc(C(=O)N[C@H](CN)Cc2ccc(F)c(F)c2)oc1Cl	73.1% and 71.1%	79.8	64.1	59.3	31.9	31.4	51.1	50.4
O=S(=O)(O)CCSSCCS(=O)(=O)O [Dimesna]	107% and 101%	95	99.3	103	96.3	99.6	106	105
C/C(=C(/CCOC(=O)c1ccccc1)SC(=O)c1ccccc1)N(C=O)Cc1cnc(C)nc1N [Dibenzoyl Thiamine]	103%	107	96.5	94	90.8	102	99.1	109
Cc1cnc(Nc2ccc(OCCN3CCCC3)cc2)nc1Nc1cccc(S(=O)(=O)NC(C)(C)C)c1	1.46% and 2.3%	2.29	6.76	10.9	0.67	0.58	0.71	1.39
CC(=O)OCC(=O)[C@@]12N=C(C)O[C@@H]1C[C@H]1[C@@H]3CCC4=CC(=O)C=C[C@]4(C)[C@H]3[C@@H](O)C[C@@]12C [Deflazacort (Calcort)]	98.4% and 102%	103	95	109	103	97	91.4	114
CCC/N=C1\S/C(=C\c2ccc(OC[C@H](O)CO)c(Cl)c2)C(=O)N1c1ccccc1C	89.5% and 93.7%	89.6	105	98.3	94.5	93.5	108	95.2
C/C(=C\C(=O)Nc1ccccc1C(=O)O)c1ccc2ccccc2c1	101% and 90.8%	106	84.3	98.2	88.5	92.8	95.1	93.6
CC(C)=CCC[C@](C)(O[C@@H]1O[C@H](CO)[C@@H](O)[C@H](O)[C@H]1O)[C@H]1CC[C@]2(C)[C@@H]1[C@H](O)C[C@@H]1[C@@]3(C)CC[C@H](O)C(C)(C)[C@@H]3[C@@H](O[C@@H]3O[C@H](CO)[C@@H](O)[C@H](O)[C@H]3O[C@@H]3OC[C@@H](O)[C@H](O)[C@H]3O)C[C@]12C [Notoginsenoside R1]	98.4% and 101%	94.8	106	104	106	103	94.6	96.7
COc1cc(C(=O)OCCCCNC(=N)N)cc(OC)c1O [Leonurine Hydrochloride]	95.9% and 95.7%	101	98.8	95.4	98	102	101	98.6
COc1ccc(-c2cc(=O)c3c(O)cc(O)cc3o2)cc1 [Acacetin]	106%	99.1	102	115	107	107	88.7	102
CC(=CCNc1ncnc2c1ncn2C1OC(CO)C(O)C1O)CO (stereo not drawn) [trans-Zeatin-riboside]	107% and 105%	108	99.7	110	104	105	116	117
C=C1[C@H](CO)[C@@H](O)C[C@@H]1n1cnc2c(=O)[nH]c(N)nc21 [Entecavir]	109% and 104%	103	94.8	101	101	106	79.5	93.7
COc1c(O)c(C)cc2c1C(=O)c1c(O)cccc1C2=O [Obtusifolin]	103% and 105%	107	109	105	111	105	98.6	92.6
CC1(C)CCC2(C(=O)O)C(O)CC3(C)C(=CCC4C5(C)CC(O)C(O)C(C)(CO)C5CCC43C)C2C1 (configuration not stated) [Polygalacic acid]	103% and 102%	103	101	98.5	109	100	104	94.9
CC1(C)O[C@H]1COc1c2ccoc2cc2oc(=O)ccc12 [Oxypeucedanin]	93.6% and 100%	97.6	92.1	93.2	93.6	101	81.9	93.4
